This passage reports Potency, cell number change and lipid storage change, negative = inhibition results from PubChem BioAssay AID2685 (National Center for Advancing Translational Sciences (NCATS), 2010).

Each structure is given as a SMILES string. The campaign covered roughly 320,000 compounds. About 2,100 (0.66%) were called active. Roughly 53% stayed inconclusive and do not appear here. Calls come from the whole dose curve; as a rule, active = well fitted inhibition curve with a large enough effect in the signal ratio, with a control signal flat (not every such curve was filed as active); inconclusive = small, poorly fitted or top-dose-only effect, or effect the other way, or a change in a side signal; inactive = flat fitted curve, though single readings scatter; the % refers to the signal ratio. Many of the other results were omitted from the sample, so actives are more common in it than they were.
Potency is the fitted concentration of half-maximal effect.

A short description of the assay: qHTS Assay for Lipid Storage Modulators in Drosophila S3 Cells.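 For cell number change: cells counted by Cell Tracker Red CMTPX staining in the red channel.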 For lipid storage change, negative = inhibition: % is set by controls: 0 for no effect and ±100 for the full control effect. Particulars: BODIPY lipid droplet fluorescence, 18-24 h, cells fed with added oleic acid; cell number change: measured here: cell count max response; series mostly up to 46.1 µM. The gist of the method: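 Laser-scanning cytometry quantifies lipid droplet accumulation (500–530 nm total intensity; droplet/cell object ratio) in oleic acid-fed (400 uM added) Drosophila S3 cells treated with a concentration series. 20 uM Triacsin C defined 100% inhibition.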
In general terms: qHTS replaces the single test concentration by a dilution series.
For the compound `Cc1cccc(N2CC3=C(C2=O)C(c2ccccc2)NC(=O)N3C)c1` (stereo not drawn), the Potency entry is “inactive” and the cell number change was 28.8%.
Take `O=C(NC1CCSC1=O)c1ccc(Cl)cc1` (stereo not drawn): the Potency entry is “inactive” and the cell number change was determined as 12%.
On the same counts, the results for `O=C(c1ccc(=O)[nH]c1)N1CCN(S(=O)(=O)c2ccc3ccccc3c2)CC1` are “inactive” and -9.74%.
`COc1ccc(/C=N/N=C2/NC(=O)C(c3ccccc3)(c3ccccc3)S2)cc1`: the Potency was 16.4 µM (active) and the cell number change turned out to be 1.45%.
On the same counts, the results for `CCn1nc(NS(=O)(=O)c2ccc(F)cc2)c2cc3cccc(C)c3nc21` are “inactive” and -26.3%.
Regarding `Cn1cccc2[nH]c(=O)nc1-2`, the Potency result was “inactive” and the cell number change worked out at 10.2%.
Regarding `COc1cccc(N2CCN(c3ccc4nnc(CCC(=O)Nc5cccc(C(C)=O)c5)n4n3)CC2)c1`, the Potency result is “inactive” and the cell number change is -9.88%.
Turning to `O=C(O)CCc1nc(-c2cccs2)no1`, the Potency entry is “inactive” and the cell number change is -23%.
In the case of `COc1cccc(N2C(=NC(=O)C3CCCCC3)SC3CS(=O)(=O)CC32)c1` (stereo not drawn), the Potency result is “inactive” and the cell number change is -4.58%.
As to `S=C(NCC1CCCO1)NC1CCCC1` (stereo not drawn), the Potency is 1.3 µM (active).
In the case of `Cc1ccc(S(=O)(=O)NC(C(=O)N2CCOCCOCCOCCOCC2)C(C)C)cc1` (stereo not drawn), the Potency entry was “inactive” and the cell number change amounted to -9.21%.
For `CCOC(=O)C1=C(C)NC2=C(C(=O)CCC2)C1c1cccs1` (stereo not drawn), the Potency result was “inactive” and the cell number change was found to be 25.2%.
For `Cc1ccccc1-n1c(SCC(=O)N2CCOCC2)nc(O)c(Cc2ccccc2)c1=O`, the Potency result was “inactive” and the cell number change came out at 15.6%.
On the same counts, the results for `CCOC(=O)C1CCCN(CCC(=O)Nc2ccc(C)c(C)c2)C1` (stereo not drawn) are “inactive” and 17%.
In the case of `Cc1ccc(-c2csc(NC(=O)CN3CCC(C(N)=O)CC3)n2)cc1`, the Potency entry is “inactive” and the cell number change is -18.5%.
On the same counts, the results for `O=C(Nc1cccc(Cl)c1)Nc1ccon1` are “inactive” and -26.2%.
Regarding `COc1ccc(-c2nnc(-c3ccc(Br)o3)o2)cc1OC`, the Potency entry was “inactive” and the cell number change was 2.37%.
On the same counts, the results for `O=C(O)COc1ccc(/C=N/NC(=O)C(O)(c2ccccc2)c2ccccc2)cc1` are “inactive” and 7.99%.
Take `CCOCCCNCC(=O)NC1(C)C2CCC(C2)C1(C)C` (stereo not drawn): the Potency was 1.3 µM (active) and the cell number change is -12.8%.
On the same counts, the results for `O=C(O)CCC(=O)OCC1CCCCC1` are “inactive” and 6.49%.
As for `COC(=O)c1ccccc1NC(=O)CNc1ccc(F)c(S(=O)(=O)N2CCOCC2)c1`, the Potency was 3.26 µM (active) and the cell number change was 0.245%.
For `O=C(CN1CCN(Cc2ccccc2)CC1)N1CCN(c2ccccc2)CC1`, the Potency result was “inactive” and the cell number change is 9.09%.
For the compound `CC1CC(c2ccccc2)=Nc2ccccc2N1` (stereo not drawn), the Potency was 0.82 µM (active) and the cell number change was 13.7%.
In the case of `Cc1cccn2c(=O)c3cc(C(=O)NCCC4=CCCCC4)n(C)c3nc12`, the Potency is 18.4 µM (active) and the cell number change was -17.7%.
For `COc1cc2ccccc2cc1C(=O)NC(=S)Nc1cccc(C(=O)O)c1`, the Potency entry was “inactive” and the cell number change was 12.5%.
In the case of `CCS(=O)(=O)N1CCN(S(=O)(=O)c2ccc3ccccc3c2)CC1`, the Potency result was “inactive” and the cell number change came out at 16.6%.
Turning to `C/C(=N\NC(=O)c1ccc(F)cc1)c1cccc(NC(=O)c2cccc(F)c2)c1`, the Potency result was “inactive” and the cell number change is 11.9%.
On the same counts, the results for `COc1ccc(C(=O)N(Cc2ccco2)Cc2cccs2)c(O)c1` are “inactive” and 11%.
For `O=C(Nc1nnc(C2CC2)s1)c1cccc(S(=O)(=O)N2CC(c3ccccc3)CC2=O)c1` (stereo not drawn), the lipid storage change, negative = inhibition was 14.3% [at 9.22 µM] (inactive).
Consider `Cc1cc2n(n1)SC(Nc1cc(Cl)ccc1Cl)N2` (stereo not drawn), for which the Potency entry was “inactive” and the cell number change was -3.68%.
In the case of `C(=N\Nc1ccc(-n2ccnc2)nn1)/c1ccccc1`, the Potency result is “inactive”.
As for `Nc1nc2c(C(=O)N3CCOCC3)nnn2c2ccccc12`, the Potency result is “inactive” and the cell number change is 6.42%.
Turning to `N#C/C(=C\c1ccccc1Cl)C(=O)Nc1ccccn1`, the Potency was 25.9 µM (active) and the cell number change was 7.44%.
In the case of `CC1(c2ccccc2Cl)NC(=O)N(CC(=O)NCCC2=CCCCC2)C1=O` (stereo not drawn), the Potency entry was “inactive”.
Turning to `Cc1c(C(=O)N2CCCCC2)c(S(=O)(=O)NCCc2ccccc2)c(C)n1C`, the Potency entry was “inactive” and the cell number change turned out to be -0.59%.
`CCCCN(C(=S)NC(=O)c1ccccc1)c1c(N)n(Cc2ccccc2)c(=O)[nH]c1=O`: the Potency entry is “inactive” and the cell number change was -12.7%.
Consider `COc1ccc(C(=O)NCCc2c[nH]c3ccccc23)cc1OC`, for which the Potency entry was “inactive” and the cell number change was -1.75%.
Take `Cc1ccc(-c2ccc(/C=N/n3cnnc3)o2)cc1`: the Potency entry was “inactive” and the cell number change was 8.97%.
In the case of `Cc1cnc(C(=O)OCC(=O)NCCCc2ccccc2)cn1`, the Potency is 5.17 µM (active) and the cell number change is -37.4%.
With `COCCNc1nc(CSc2ccccc2)nc2sc(C)c(C)c12`, the Potency result is “inactive” and the cell number change was found to be 2.1%.
On the same counts, the results for `Cc1nnc(SCC(=O)N2CCN(S(=O)(=O)c3ccc(Cl)cc3)CC2)n(N)c1=O` are “inactive” and -9.35%.
In the case of `CN(Cc1c(F)cccc1Cl)C(=O)c1ccc2ccccc2n1`, the Potency entry is “inactive” and the cell number change was 19.7%.
As to `Cc1ccc(C)c(C2C(=O)c3ccccc3C2=O)c1`, the Potency entry was “inactive” and the cell number change was determined as -8.26%.
As to `N#Cc1ccccc1OCC(=O)NCC(c1ccc(F)cc1)N1CCOCC1` (stereo not drawn), the Potency entry was “inactive” and the cell number change came out at 17.7%.
Consider `NS(=O)(=O)c1ccc(CCNC(=O)CSc2ccc3ccccc3c2)cc1`, for which the Potency result is “inactive”.
Take `CCn1c2ccccc2c2nc3cc(C(=O)O)ccc3nc21`: the Potency was 0.58 µM (active) and the cell number change was -24.2%.
With `Cc1ccc(NC(=O)COC(=O)CCc2ccc(S(=O)(=O)N3CCOCC3)cc2)c(C)c1`, the Potency entry is “inactive” and the cell number change is 16.8%.
For the compound `O=C(CCc1ccccc1)NC(NC(=S)Nc1ccc(Br)cc1)C(Cl)(Cl)Cl` (stereo not drawn), the Potency entry is “inactive” and the cell number change was -27.3%.
On the same counts, the results for `CCNC(=O)C(=O)Nc1cc2c3c(c1)CCN3C(=O)CC2` are 6.51 µM (active) and -2.95%.
With `O=S(=O)(NC1=NCCC1)c1ccc(F)cc1`, the Potency is 20.6 µM (active) and the cell number change is 8.19%.
Consider `COC(=O)[C@@]12CCCCN1[C@H](c1ccc(-c3ccc(OC)cc3)cc1)[C@@H]1C(=O)N(C)C(=O)[C@@H]12`, for which the Potency result is “inactive”.
Still for that read-out and setting: then `Cc1cccc(NC(=O)CS(=O)(=O)c2cn(C)c3ccccc23)c1C`, with “inactive”.
As for `CCCN1CCc2c(sc(NC(=O)c3ccc(S(=O)(=O)N(C)c4ccccc4)cc3)c2C(N)=O)C1`, the Potency is 13 µM (active) and the cell number change is -20.7%.
In the case of `CC(C)(C)NC(=O)C1CC(=O)N(CCc2ccc(F)cc2)C1` (stereo not drawn), the Potency result was “inactive” and the cell number change turned out to be 23%.
On the same counts, the results for `Clc1cccc(NCc2nnc(SCc3ccccc3)o2)c1` are “inactive” and -10.7%.
For `Cc1nn(CC(=O)Nc2ccc(N(C)C)cc2)c(C)c1[N+](=O)[O-]`, the Potency entry is “inactive” and the cell number change was -14.5%.
Take `O=C(CN1C(=O)/C(=C/c2ccco2)SC1=S)Nc1ccc(C(=O)O)c(O)c1`: the Potency is 20.6 µM (active) and the cell number change stood at 25.4%.
With `O=C(CC1C(=O)NCCN1Cc1ccccc1)NC1CCCCCC1` (stereo not drawn), the Potency entry was “inactive” and the cell number change is 13.2%.
For `Cc1ccc(N(CC(=O)NC2CCCCC2)S(=O)(=O)c2c(C)nn(C)c2C)cc1`, the Potency entry is “inactive” and the cell number change is 5.73%.
Turning to `CCCCCn1c(CN2CCN(Cc3ccccc3)CC2)nc2c1c(=O)[nH]c(=O)n2C`, the Potency result was “inactive” and the cell number change stood at -7.44%.
